Hits are enriched below; roughly 5.9% of the tested compounds scored in any of these assays.
HSF1 inhib: HSF1 inhibition; NIH3T3-HGL HSE-luciferase, MG132-induced, luminescence 8 h; hits give low values; activity change, negative = inhibition, % at 7.5 µM (by protocol); hit rate 0.77% among 300,000;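 active = more than half of replicate wells show activity change below -50%, luminescence cut by over half; inconclusive = some wells, but at most half, below -50%; inactive = no replicate well below -50%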;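 note: luciferase reports HSF-1 transcriptional activity via heat shock element; 0% = median of DMSO wells and -100% = zero luminescence signal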
AHR activator: human AHR activation; P35869; AHR-responsive luciferase reporter cells, luminescence; activation, % at 5 µM; hit rate 2.5% among 320,000; AID 2796; in the data active = activation above about 47%;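 note: 0% = vehicle wells and 100% = reference agonist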
Target sequence (P35869 whole entry, looked up): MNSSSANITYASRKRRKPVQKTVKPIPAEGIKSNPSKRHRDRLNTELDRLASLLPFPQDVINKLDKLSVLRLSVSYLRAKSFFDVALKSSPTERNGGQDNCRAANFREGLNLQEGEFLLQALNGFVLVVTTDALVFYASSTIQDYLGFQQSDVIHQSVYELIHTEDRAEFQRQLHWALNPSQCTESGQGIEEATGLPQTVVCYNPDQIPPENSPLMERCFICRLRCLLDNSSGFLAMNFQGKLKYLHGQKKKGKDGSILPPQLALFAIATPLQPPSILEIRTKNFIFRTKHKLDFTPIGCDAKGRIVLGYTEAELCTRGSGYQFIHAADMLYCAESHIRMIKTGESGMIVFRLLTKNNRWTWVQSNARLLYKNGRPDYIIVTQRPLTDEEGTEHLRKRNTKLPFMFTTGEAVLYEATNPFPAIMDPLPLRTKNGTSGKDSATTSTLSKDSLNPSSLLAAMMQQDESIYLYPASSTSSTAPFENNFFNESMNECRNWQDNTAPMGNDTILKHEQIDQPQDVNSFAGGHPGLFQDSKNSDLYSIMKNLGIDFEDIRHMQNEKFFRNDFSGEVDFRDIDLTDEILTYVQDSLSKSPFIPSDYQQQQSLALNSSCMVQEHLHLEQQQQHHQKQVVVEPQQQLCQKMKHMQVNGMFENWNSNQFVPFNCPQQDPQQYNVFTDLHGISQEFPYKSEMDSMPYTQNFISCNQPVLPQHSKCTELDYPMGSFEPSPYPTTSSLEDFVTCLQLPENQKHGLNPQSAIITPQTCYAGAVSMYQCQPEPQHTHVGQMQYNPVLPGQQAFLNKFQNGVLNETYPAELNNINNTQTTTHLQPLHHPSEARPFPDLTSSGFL
HSF1 activator: increases HSF-1 driven luciferase reporter signal; hit rate 1.7% among 300,000; activation, % at 9 µM; NIH3T3-HGL HSF-1 luciferase reporter, MG132, 8 h; 100% = twice DMSO control signal;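 active = mean replicate activation of at least 50% with a set share of replicates each reaching 50%; inconclusive = only one of those two conditions met; inactive = mean below 50% and too few replicates reaching it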;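 note: 0% = median of the neutral control wells and 100% = twice that signal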
DAX1 inh: inhibitors of human orphan nuclear receptor DAX1 (NR0B1). P51843. HEK293 Gal4-DAX1 luciferase reporter, luminescence. inhibition, % at 6.75 µM. hit rate 0.99% among 340,000. AID 504766;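 active = inhibition above the mean over all tested compounds plus 3 SD, cut at about 4.2% in these data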;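 note: 0% = DAX1-transfected cells with DMSO and 100% = empty-vector control cells with DMSO; inhibition shows as a rise in luminescence from relieved DAX1 repression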
HSP90 refold inh: blocks HSP90-mediated luciferase refolding in reticulocyte lysate | Rabbit reticulocyte lysate, luciferase refolding luminescence, 3 h | inhibition, % at 5.6 µM | hit rate 0.91% among 290,000;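 active = inhibition above the screen-wide mean plus 3 SD, computed separately per campaign, cut at about 16% in these data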;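 note: 0% = DMSO wells and 100% = 60 µM geldanamycin wells; inhibitors lower the luminescence because luciferase stays unfolded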
GAA850 FXN act: increases GAA850 frataxin promoter reporter activity | HEK293 lucGAA850 FXN promoter luciferase reporter, 24 h; percent of 10 µM SAHA response | activation, % at 6 µM | hit rate 0.56% among 360,000 | AID 540364;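 active = activation above the average of all compounds screened plus 3 SD, cutoff fixed separately per campaign, cut at about 7.5% in these data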;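 note: 0% = DMSO wells and 100% = 10 µM SAHA wells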
HSP90 confirm: confirmation of HSP90 inhibitors; shares compounds with HSP90 refold inh; inhibition, % at 5.9 µM; hit rate 64% among 2,300; rabbit reticulocyte lysate, luciferase refolding luminescence, 3 h; AID 1846; in the data active = inhibition above about 18%;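 note: 0% = vehicle wells and 100% = reference inhibitor wells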
luciferase ctr: firefly luciferase inhibition, HSP90 counter-screen; purified native firefly luciferase, luminescence; inhibition, % at 5.9 µM; hit rate 48% among 2,300; shares compounds with HSP90 refold inh;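 active = inhibition above the mean inhibition of all tested sample wells plus 3 SD, cut at about 10% in these data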;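 note: 0% = DMSO with luciferase and 100% = wells lacking luciferase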
The depositor's hits bear a star; ? = inconclusive; . = not tested or not shown.

SMILES	HSF1 inhib	AHR activator	HSF1 activator	DAX1 inh	HSP90 refold inh	GAA850 FXN act	HSP90 confirm	luciferase ctr
CCOC(=O)c1sc(NC(=O)c2ccc(C)o2)nc1C	11	9	34	1	45*	3	44*	-14
c1ccc(-c2cn3c(n2)-c2ccccc2C3)cc1	4	18	16	-3	18*	-4	51*	42*
N/C(Cc1ccc([N+](=O)[O-])cc1)=N\OC(=O)C(c1ccccc1)c1ccccc1	-2	1	21	-1	4	-4	.	.
C=CCNC(=S)Nc1cccc2ccccc12	3	4	4	0	2	2	.	.
COCCCN=Cc1c(C)[nH]n(-c2ccc(Br)c(C)c2)c1=O	-11	14	-26	0	18*	0	42*	38*
Cc1ccc(Cl)cc1Nc1nc(-c2sc(NC(=O)c3cccc(Cl)c3)nc2C)cs1	0	27	21	.	65*	.	44*	-20
O=C(CSc1nc2ccccc2c(=O)n1CCCN1CCOCC1)Nc1ccccc1OC(F)F	.	-3	.	0	.	0	.	.
O=C1N/C(=N\S(=O)(=O)c2ccccc2)S/C1=C\c1cc([N+](=O)[O-])ccc1O	-6	0	7	1	54*	0	-2	1
O=C(CCCc1nc(-c2ccc(Cl)cc2)no1)NC1CCCC1	11	-13	35	-2	0	-4	.	.
Clc1ccc(-n2ncc3c(N4CCCCCC4)ncnc32)cc1	-89*	-12	-90	-1	63*	-14	83*	86*
O=C(Nc1cccc(Cl)c1)Nc1cccc(C(=O)O)c1	-9	-5	-17	.	51*	3	69*	63*
CCOc1ccc2c(c1)C(C)=CC(C)(C)N2S(=O)(=O)c1ccc(C)cc1	-14	.	-23	0	30*	3	12	4
Cc1ncc([N+](=O)[O-])n1CC(=O)Nc1cc(Cl)ccc1Cl	4	1	20	0	-3	-1	.	.
Cc1ccc2nc(N(CCN(C)C)C(=O)c3ccc4c(c3)OCCO4)sc2c1	15	21	15	2	-1	4	.	.
O=C(NC(=S)Nc1ccc(-c2ccc(CO)o2)cc1)c1cccs1	7	25	31	.	24*	4	5	-13
O=C(CCCC(=O)Nc1ccccc1Br)N/N=C/c1c(F)cccc1Cl	-2	2	7	0	-5	1	.	.
N#Cc1nc(-c2ccc(OCc3ccc(Cl)cc3)cc2)oc1NCCCn1ccnc1	13	14	29	-1	3	0	.	.
CCOc1ncccc1C(=O)NCCCSc1ccccc1	0	-1	-7	0	-5	2	.	.
N/C(=N\OC(=O)c1ccc(Cl)cc1)c1ccccn1	-48	-15	-54	-4	57*	-4	20*	89*
CCOc1cccc(C(=O)Nc2ccncc2)c1	-2	37	-5	-1	-2	-2	.	.
O=C(CN1C(=O)c2ccccc2S1(=O)=O)c1ccc(Cl)cc1Cl	-68*	-16	-74	-5	89*	-15	91*	29*
COc1ccc(N2CC(C(=O)Nc3nnc(SCC(=O)NCc4ccco4)s3)CC2=O)cc1 (stereo not given)	-1	2	-4	1	8	1	.	.
Cc1c(-c2ccccc2)oc2c(C(=O)N3CCN(c4ccc([N+](=O)[O-])cc4)CC3)cccc2c1=O	-36	-1	-42	1	21*	-6	10	1
Cc1ccc(NC2=Nc3ccccc3CS2)cc1	-11	10	6	-1	26*	1	48*	43*
COC(=O)c1c[nH]c2c1-c1cc(C(=O)OCc3ccccc3)n(S(=O)(=O)c3ccc(C)cc3)c1C(=O)C2=O	.	.	.	-1	.	-1	.	.
SMILES	HSF1 inhib	AHR activator	HSF1 activator	DAX1 inh	HSP90 refold inh	GAA850 FXN act	HSP90 confirm	luciferase ctr
O=C1CN(S(=O)(=O)c2ccccc2C(F)(F)F)CCN1	-7	2	-9	0	-1	1	.	.
CC12c3ccccc3C(c3ccccc31)C1C(=O)N(c3cccnc3)C(=O)C12 (stereo not given)	-1	-1	-12	-2	3	-3	.	.
CC(C)Oc1ccc(/C(O)=C2/C(=O)C(=O)N(Cc3cccnc3)C2c2ccco2)cc1 (stereo not given)	-34	2	-47	0	20*	-1	3	15*
C[C@H](CO)N1C[C@H](C)[C@@H](CN(C)S(=O)(=O)c2ccccc2)OCc2cnnn2CCCC1=O	.	.	.	2	.	-2	.	.
Clc1ccc(-n2nnc(-c3cccnc3Cl)n2)cc1Cl	12	6	9	1	3	3	.	.
CCOCCCn1c(SCC(=O)NC2CCCCC2)nc2ccccc2c1=O	.	.	.	-1	.	0	.	.
CCN(CC)S(=O)(=O)c1ccc2[nH]c(=O)cc(C(=O)Nc3ccc(C)cc3)c2c1	-1	11	4	0	5	0	.	.
CCc1ccccc1NC(=O)c1cnc2scc(C)n2c1=O	-6	40	18	1	-3	2	.	.
CCNC(=S)N/N=C/c1ccco1	-5	4	6	0	7	-3	.	.
CCC(=O)Nc1cccc(-c2ccc(N3CCC(C)CC3)nn2)c1	6	-10	31	1	33*	-1	66*	45*
Cc1ccc(/C=C/c2nc3ccccc3s2)s1	-75*	12	-76	1	46*	-3	80*	74*
Cc1cc(O)c(N)c(C)c1Cl	6	13	-19	0	43*	3	81*	-4
CCCNC(=O)c1cc(-c2ccc3c(c2)OCO3)on1	20	7	33	0	14	2	.	.
COc1ccc2c(c1)Cc1sc(NC(=O)c3ccccc3)nc1-2	22	-6	26	0	18*	3	-3	-28
COc1cc(/C(C)=N/Nc2ccc(C(=O)O)cc2)cc(OC)c1OC	-10	-4	-8	-3	25*	3	43*	34*
COc1ccc(Nc2ncnc3sccc23)cc1	15	10	24	0	-3	6	.	.
Cc1cccc(CCN(C(=O)Cc2cccs2)C(C(=O)NC2CCCCC2)c2cccnc2)c1 (stereo not given)	4	-4	16	1	25*	-1	2	-4
O=C(CC(Nc1ccccc1Cl)C(=O)OCC(=O)c1cccs1)c1ccccc1 (stereo not given)	-58*	11	-61	3	32*	-4	43*	38*
O=C(NCC(c1cccs1)N1CCOCC1)c1cccc([N+](=O)[O-])c1 (stereo not given)	4	4	8	0	67*	2	-7	-6
Cc1cccc(NC(=O)C2CCCN(S(=O)(=O)c3ccc4[nH]c(=O)ccc4c3)C2)c1 (stereo not given)	0	1	6	3	-2	0	.	.
O=C(NC1CC1)c1ccc(-c2nc3ccccc3s2)s1	-39	-4	-46	-4	76*	-3	80*	77*
